Results on 15 compounds are retold here after PubChem BioAssay (NCI).

Compounds without any hit were thinned out: in the full panel of roughly 83,000, 20% have a hit.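 Method: cells in 96-well plates; compound added at one concentration; 48 h incubation; percent growth measured; values under 10 scored active.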 Values without a mark were called inactive. Activity calls are given as the source filed them.

Among the test systems are T-47D breast; BT-549 breast; MDA-MB-435 melanoma; SW-620 colon; MCF7 breast; HCT-116 colon; HCC-2998 colon; KM12 colon.
Common to all, as to assay: NCI-60 one-dose screen, 48 h (100 = growth as untreated, 0 = no growth, -100 = all killed)
Details in all cases: 10 µM unless noted

For `CC(C)(O)C1CCCN1C(=O)c1ccccc1I` (stereo not given), the growth in the test with T-47D breast was 85.7%; in the test on BT-549 breast it was 133%; with MDA-MB-435 melanoma, 93.2%; in the test with SW-620 colon it was 95.4%; in the test with MCF7 breast, 91.6%; with HCT-116 colon, 68.9%. The growth with HCC-2998 colon is 112%; in the test on KM12 colon, 94.3%.

Take `C#Cc1cccc(NC(=O)Nc2cccc(N=C=S)c2)c1`: the growth is 100% [8.25 µM] with T-47D breast; 102% [8.25 µM] with BT-549 breast; 97.3% [8.25 µM] in the test on MDA-MB-435 melanoma; 104% [8.25 µM] in the test on SW-620 colon; 86.1% [8.25 µM] with MCF7 breast; 95.5% [8.25 µM] in the test on HCT-116 colon. For the same compound, the growth with HCC-2998 colon is 105% [8.25 µM]; in the test with KM12 colon, 106% [8.25 µM].

In the case of `CS(=O)(=O)OCCN(CCOS(C)(=O)=O)c1ccc(/C=N/Nc2ccc([N+](=O)[O-])cc2[N+](=O)[O-])cc1`, the growth in the test with T-47D breast is 76%; in the test on BT-549 breast, 99.3%; with MDA-MB-435 melanoma it was 94.1%; in the test with SW-620 colon, 73.4%; in the test on MCF7 breast, 66.5%; in the test with HCT-116 colon, 83.9%. Moreover, the figures for the growth in the test on HCC-2998 colon and in the test with KM12 colon were 80.2% and 99.6%, respectively.

Consider `COc1cc(C2CC(c3cccc(Nc4ccncc4)c3)=NN2c2ccc(Cl)cc2)cc(OC)c1OC` (stereo not given), for which the growth in the test on T-47D breast is 71.3%; in the test with BT-549 breast it was 107%; in the test on MDA-MB-435 melanoma, -88.3% (active); in the test with SW-620 colon, -66.6% (active); in the test with MCF7 breast it was -36.1% (active); with HCT-116 colon, 105%. The growth with HCC-2998 colon was -36.2% (active); in the test with KM12 colon, -74.5% (active).

For `COc1nccnn1`, the growth was 107% in the test on T-47D breast; 94% in the test on BT-549 breast; 93% in the test on MDA-MB-435 melanoma; 101% in the test with SW-620 colon; 103% with MCF7 breast; 99.2% in the test on HCT-116 colon. Besides, the results for the growth in the test on HCC-2998 colon and in the test on KM12 colon were 110% and 95.7%, respectively.

Consider `CCCN=C(N)c1ccc(NC(=O)c2ccc(C(=O)Nc3ccc(C(N)=NCCC)cc3)cc2)cc1`, for which the growth in the test with T-47D breast is 77.6%; with BT-549 breast, 93.9%; in the test with MDA-MB-435 melanoma it was 90.2%; in the test on SW-620 colon, 104%; in the test with MCF7 breast, 87.8%; in the test with HCT-116 colon, 92.2%. Also, the values for the growth in the test on HCC-2998 colon and with KM12 colon were 109% and 95.5%, respectively.

Consider `N/C(=N\N=C\c1cc2ccccc2s1)N/N=C/c1cc2ccccc2s1`, for which the growth in the test on T-47D breast was 95.5%; with BT-549 breast, 78.5%; in the test with MDA-MB-435 melanoma, 106%; with SW-620 colon, 103%; with MCF7 breast, 82.7%; in the test with HCT-116 colon it was -69.7% (active). Moreover, the growth in the test with HCC-2998 colon and in the test with KM12 colon was 103% each time.

In the case of `Cc1[nH]c(C(=O)Nc2ccccc2OCc2cccc(C(=O)NCCN)c2)c(Cl)c1Cl`, the growth is 46.5% in the test with T-47D breast; 97.2% in the test with BT-549 breast; 69.1% in the test on MDA-MB-435 melanoma; 3.75% (active) with SW-620 colon; 14.7% in the test with MCF7 breast; 7.52% (active) with HCT-116 colon. Moreover, the figures for the growth in the test with HCC-2998 colon and in the test on KM12 colon were 84.4% and 64.1%, respectively.

Regarding `O=C1NC(=S)NC(=O)C1=Cc1cn(Cc2ccccn2)c2ccccc12`, the growth is 89.8% in the test with T-47D breast; 66.8% in the test with BT-549 breast; 21.3% in the test with MDA-MB-435 melanoma; 48.3% in the test with SW-620 colon; 34.6% with MCF7 breast; 2.36% (active) with HCT-116 colon. Besides, the growth with HCC-2998 colon was 54.2%; with KM12 colon, 57.2%.

Turning to `O=C(Nc1nc2ccc(C(=O)N3CCN(c4ccc(Cl)c(Cl)c4)CC3)cc2s1)c1ccc(NCCc2ccccc2)c([N+](=O)[O-])c1`, the growth in the test with T-47D breast was 84.4%; in the test on BT-549 breast it was 108%; in the test with MDA-MB-435 melanoma, 111%; in the test with SW-620 colon, 103%; with MCF7 breast, 96.7%; in the test with HCT-116 colon it was 95%. Also, the figures for the growth in the test with HCC-2998 colon and with KM12 colon were 105% and 107%, respectively.

`O=C(CNCCO)Nc1ccc2ncnc(Nc3ccc(OCc4cccc(F)c4)c(Cl)c3)c2c1`: the growth in the test with T-47D breast is 45.2%; in the test on BT-549 breast it was 80.5%; in the test with MDA-MB-435 melanoma, 96.8%; in the test on SW-620 colon, 106%; in the test with MCF7 breast, 82.5%; in the test with HCT-116 colon, 64.3%. The growth in the test on HCC-2998 colon was 97%; with KM12 colon, 87%.

Take `Nc1c(C(=O)Nc2cccc3ccncc23)sc2nc3c(cc12)C(=O)CCC3`: the growth with T-47D breast is 48.5%; with BT-549 breast it was 50.6%; in the test on MDA-MB-435 melanoma, -35% (active); in the test with SW-620 colon, 31.1%; with MCF7 breast, 21.5%; with HCT-116 colon it was 43.4%. The growth with HCC-2998 colon is 77.2%; with KM12 colon, 30.8%.

Regarding `OC1(c2ccc(Cl)c(C(F)(F)F)c2)CCN(CCCC(c2ccc(F)cc2)c2ccc(F)cc2)CC1`, the growth with T-47D breast was -62.1% (active); in the test on BT-549 breast, -92.8% (active); in the test on MDA-MB-435 melanoma, -91.6% (active); in the test on SW-620 colon it was -100% (active); with MCF7 breast, -90.3% (active); in the test on HCT-116 colon, -92.3% (active). The growth with HCC-2998 colon was -97.2% (active); in the test on KM12 colon it was -99.2% (active).

`COc1ccc(/C(C)=N/NC(=O)CSc2nc3ccccc3c(=O)n2Cc2ccc(S(N)(=O)=O)cc2)c(OC)c1`: the growth in the test with T-47D breast is 95.6%; with BT-549 breast it was 104%; with MDA-MB-435 melanoma, 102%; in the test on SW-620 colon, 102%; with MCF7 breast it was 90.7%; in the test on HCT-116 colon, 102%. For the same compound, the growth in the test with HCC-2998 colon was 115%; in the test with KM12 colon, 102%.

On to `CCCCCCCCCCN=C(N)N=C(N)N`, for which the growth in the test on T-47D breast was 29.4%; in the test on BT-549 breast it was 15.6%; in the test on MDA-MB-435 melanoma, 37.7%; with SW-620 colon, 58.5%; with MCF7 breast, 32.9%; with HCT-116 colon, 41.9%. Further, the figures for the growth in the test on HCC-2998 colon and in the test on KM12 colon were 49.5% and 28.5%, respectively.
